Experiments:
Type in all cases: functional
Plasmodium falciparum [1] = test: GSK_TCMDC: Inhibition of Plasmodium falciparum 3D7 in whole red blood cells, using parasite LDH activity as an index of growth. Test compounds present at 2uM
Plasmodium falciparum [2] = test: GSK_TCMDC: Inhibition of Plasmodium falciparum Dd2 in whole red blood cells, using parasite LDH activity as an index of growth. Test compounds present at 2uM
HepG2 = test: GSK_TCMDC: Percent inhibition of human HepG2 cell line. Test compounds present at 10uM.

Row | Compound | Inhibition (Plasmodium falciparum [1]) | Inhibition (Plasmodium falciparum [2]) | Inhibition (HepG2)
1 | CCc1ccc(-n2c(NC(=O)c3ccccc3)nc3ccc(S(=O)(=O)NC(C)C(C)C)cc32)cc1 (stereo not drawn) | 88% | 0% | 48%
2 | O=C(CN1CCC2(CCC1=O)CC(=O)c1ccccc1O2)NCCN1CCOCC1 (stereo not drawn) | 100% | 0% | 6%
3 | COc1c(C2CCN(CCCCNC(=O)c3ccc(NC(=O)c4ccc(C#N)cc4)cc3)CC2)ccc2c1CCCC2 | 97% | 100% | 81%
4 | O=S(=O)(c1cccc(Cl)c1F)N(CCC(O)(C(F)(F)F)C(F)(F)F)Cc1cccc(O)c1 | 100% | 86% | 0%
5 | CCCN1CCC(NCc2cn(C)nc2-c2ccc(Oc3ccccc3)cc2)CC1 | 88% | 44% | 34%
6 | COc1cc(C(=O)Nc2cccc(-c3cn4ccc(C)cc4n3)c2)cc(OC)c1OC | 97% | 83% | 0%
7 | C#CCN(Cc1ccc2[nH]c(N)nc(=O)c2c1)c1ccc(C(=O)N[C@@H](CCC(=O)O)C(=O)O)cc1 | 95% | 96% | 45%
8 | CC1CCN(CC[C@H]2CCCN2S(=O)(=O)c2cccc(NC(=O)c3ccc(-c4ccc(Cl)cc4)o3)c2)CC1 | 100% | 65% | 45%
9 | O=c1c2c([nH]c3cc(Cl)ccc13)CCCC2 | 96% | 73% | 33%
10 | O=C(Nc1ccc(-c2cccc(-c3nc4cc(F)ccc4[nH]3)c2)cc1)c1cnn2cccnc12 | 98% | 25% | 10%
11 | O=C(NCCN1CCCC1)c1ccc(-c2ccc(-c3nc4ccccc4[nH]3)s2)cc1 | 92% | 3% | 22%
